Rows were chosen to be rich in hits. Some 10% of all compounds tested hit in one or more screens of this group.
ELG1 DNA repair: ELG1-dependent DNA repair inhibition. Potency, µM (highest dose often 46.1 µM), actives largely listed as inhibitors. actives 2.3% (n = 330,000). AID 504467. HEK293T ELG1-luciferase reporter, luminescence, 16 h; DNA damage induced by 5-fluorouridine; also: nearly all actives have a fitted effect of over 55% in size
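Overnight (16 hr) co-exposure of 2,000 cells/well to 5-fluorouridine and compound at 37 °C preceded detection. Luciferase was quantified via ONE-Glo luminescence; loss of signal denotes inhibition.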
MCF10A rerep: inducers of DNA re-replication in MCF 10A breast cells; MCF 10A DNA re-replication, Hoechst nuclear intensity, 48 h; Potency, µM (top dose mostly 46.1 µM), most hits filed as activators; actives 2.9% (n = 350,000); also: nearly all actives have a fitted effect of over 50% in size
VP16 counter: Gal4-VP16 reporter inhibition counter-screen; Drosophila S2 Gal4-VP16 UAS-luciferase, luminescence, 20 h; Potency, µM (top dose mostly 53.6 µM), most hits filed as inhibitors; actives 3.5% (n = 310,000); AID 2546;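 also: Gal4-VP16 expression switched on by copper sulfate through the metallothionein promoter; nearly all actives have a fitted effect of over 50% in size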
RORg inh: inhibitors of mouse ROR gamma transcriptional activity. actives 5.4% (n = 310,000). P51450. Drosophila S2 Gal4-RORgamma UAS-luciferase reporter, 20 h. Potency, µM (doses to about 53.6 µM), actives largely listed as inhibitors. AID 2551; also: nearly all actives have a fitted effect of over 60% in size
Target sequence (P51450 whole entry, looked up, the tested form may be a part): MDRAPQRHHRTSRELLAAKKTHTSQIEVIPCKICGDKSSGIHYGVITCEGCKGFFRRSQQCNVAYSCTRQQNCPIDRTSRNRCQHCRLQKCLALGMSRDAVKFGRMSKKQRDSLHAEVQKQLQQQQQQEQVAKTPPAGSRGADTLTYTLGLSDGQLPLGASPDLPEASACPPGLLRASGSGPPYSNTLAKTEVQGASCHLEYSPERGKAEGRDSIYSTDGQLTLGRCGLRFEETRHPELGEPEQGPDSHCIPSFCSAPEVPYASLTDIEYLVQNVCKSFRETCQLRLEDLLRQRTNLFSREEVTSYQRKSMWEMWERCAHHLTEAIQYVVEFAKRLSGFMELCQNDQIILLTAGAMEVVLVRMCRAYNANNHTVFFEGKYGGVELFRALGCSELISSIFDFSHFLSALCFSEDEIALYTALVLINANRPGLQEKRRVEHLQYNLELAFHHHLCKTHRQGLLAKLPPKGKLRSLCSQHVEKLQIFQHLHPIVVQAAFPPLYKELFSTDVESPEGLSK
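Using a luciferase readout, inhibitors were identified by reduced reporter activity in Drosophila cells coexpressing a copper-inducible Gal4–ROR gamma fusion and UAS-driven Photinus luciferase, incubated 20 hr after 700 uM copper sulfate.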
SW480 rerep: induces DNA re-replication in SW480 colon adenocarcinoma cells | SW480 DNA re-replication, Hoechst DNA content imaging, 48 h | Potency, µM (top dose mostly 46.1 µM), actives largely listed as activators | actives 1.8% (n = 340,000) | AID 624297; also: nearly all actives have a fitted effect of over 55% in size
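SW480 cells exposed to compounds for 48 hr at 37 C, 5% CO2, then Hoechst-stained 40 min. Nuclear DNA content imaged by fluorescence scanning (405 nm excitation, 500-530 nm emission); re-replication scored as increased high-intensity nuclei.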
Numbers stand for hits; - = inactive; ? = inconclusive; . = no result shown; [ ] = another dose, or the depositor's remark. Calls follow the shape of the dose curve; as a rule, active = well fitted curve in the direction sought with a large enough effect; inconclusive = small, poorly fitted or top-dose-only effect, or another doubt; inactive = no such curve, though single readings can be large; an effect the other way counts as inactive or inconclusive.

SMILES | ELG1 DNA repair | MCF10A rerep | VP16 counter | RORg inh | SW480 rerep
C=CCn1c(SCc2c(C)noc2C)nc2cc(C(=O)O)ccc2c1=O | ? | 2.9µM | - | - | ?
CC(C)=CC(=O)Nc1ccc2c(c1)OCO2 | . | - | ? | 11µM | -
O=C(NCCN1CCOCC1)c1cc2c(=O)n3ccccc3nc2n1Cc1ccccc1 | - | 16µM | - | - | 21µM
COc1ccc(-c2csc(NC(=S)NC(=O)/C=C/c3ccco3)n2)cc1Br | - | ? | ? | 7.9µM | ?
CCOC(=O)c1[nH]c2ccc(OC)cc2c1NC(=S)N1CCN(C(=O)OCC)CC1 | - | - | - | - | -
CC(C)OCCCNC(=O)c1ccc2c(c1)NC(=O)c1ccccc1S2 | - | - | - | - | ?
CCc1n[nH]c(=S)n1/N=C/c1cc(Br)c(O)c(OC)c1 | - | - | - | - | -
Cc1c(C)c2ccc(OCC(=O)Nc3ccc(S(N)(=O)=O)cc3)c(C)c2oc1=O | - | 18µM | - | - | -
CCN(CC)S(=O)(=O)c1ccc2[nH]cc(C(=O)NCCN3CCCCCC3)c(=O)c2c1 | - | - | - | - | -
CCCC(C)c1nnc(NC(=O)CN2C(=O)c3ccccc3C2=O)s1 (stereo unspecified) | - | - | - | - | -
COc1cccc(CN2CCN(C(=O)c3ccc(-c4ccccc4)cc3)CC2)c1OC | 18.3µM | - | - | - | -
N/C(Cc1ccc([N+](=O)[O-])cc1)=N\OC(=O)c1ccccc1F | ? | - | - | - | -
CCNc1nc(SC(C(C)=O)C(C)=O)nc(N(C)C)n1 | - | - | - | 5.01µM | -
O=c1[nH]n(-c2cccc3cccnc23)c(=O)c2ccccc12 | - | - | - | - | -
COC(=O)N/N=C\c1cc(Br)ccc1OCc1ccccc1 | - | - | - | ? | ?
COc1cccc(C(=O)NNC(=O)C(=O)Nc2cccc(Cl)c2C)c1 | - | - | - | - | 23µM
COc1cccc(CN(C)C(=O)C2CCN(S(=O)(=O)c3ccc(C)cc3)CC2)c1OC | - | ? | . | . | -
COCCn1c(=N)c(C(=O)NCCc2ccccc2)cc2c(=O)n3cccc(C)c3nc21 | . | ? | . | . | 1.8µM
C[N+](C)(CCOc1ccccc1)Cc1ccccc1 (tested in a mixture with another compound) | - | - | - | - | -
Cc1ccc2cc(C#N)c(NCCNC(=S)NCCCN(C)C)nc2c1C | ? | 21µM | - | ? | ?
Cc1c(C(=O)NC2CCN(Cc3ccccc3)C2)oc2c(Cl)cccc12 (stereo unspecified) | - | 16µM | - | - | ?
Cc1nnc(N/N=C/c2ccc(-c3ccc(Br)cc3)o2)n1N | - | ? | 8.91µM | 3.16µM | -
CC(=O)c1sc(-c2ccccc2)cc1NS(=O)(=O)c1ccc(C)cc1 | - | 12µM | - | ? | ?
O=[N+]([O-])c1ccc(N=NN(CCO)CCO)cc1 | - | - | - | - | 23µM
C=CCn1c(O)c(/C=C2\C=NN=C2c2ccccc2)sc1=S | - | ? | - | - | -
SMILES | ELG1 DNA repair | MCF10A rerep | VP16 counter | RORg inh | SW480 rerep
CCOC(=O)C1CCN(S(=O)(=O)c2ccc3c(ccn3C)c2)CC1 | - | - | - | - | -
CCC(C)N(C(=O)COC(=O)CN=C1NS(=O)(=O)c2ccccc21)C1CCS(=O)(=O)C1 (stereo unspecified) | - | - | . | . | -
CCN1CCN(c2cc(C)c3cc(NC(=S)NCc4cccs4)ccc3n2)CC1 | - | 7.3µM | - | - | ?
Cc1ccc(S(=O)(=O)/C=C/C#N)cc1 | . | . | 0.56µM | 1.1µM | .
O=C1CCCN1CCC(=O)N1CCCC(Nc2ccc(F)c(F)c2)C1 (stereo unspecified) | ? | - | - | - | -
COc1ccc(OCC(=O)N/N=C2\CCCCc3ccccc32)cc1 | ? | - | - | - | ?
O=C(CNC(=O)c1ccc(Cl)cc1Cl)NCC1CCCO1 (stereo unspecified) | ? | - | - | - | -
Cc1ccc(CNC(=O)CCSCc2ccccc2F)cc1 | - | - | - | - | -
O=C(CC(=O)NCc1ccc(Cl)cc1)NCc1ccc(Cl)cc1 | - | - | - | - | -
COc1ccc(NC(=O)C2Cc3ccccc3C(=O)O2)cc1 (stereo unspecified) | ? | - | - | - | -
CNC(=S)N(C)[C@H]1c2c(ccc3ccccc23)OC[C@H]1CO | 23µM | - | - | - | -
COc1cccc2c1C(=O)c1c(O)c3c(c(O)c1C2=O)C[C@@](O)(C(=O)CO)C[C@@H]3OC1C[C@@H](N)[C@H](O)[C@H](C)O1 (stereo partly specified) | . | . | ? | 2.5µM | .
COc1ccc(OC)c(NC(=O)CN2CCc3ccccc3C2)c1 | ? | - | - | - | -
CC1(C(=O)Nc2nccs2)Cc2ccccc2C(=O)O1 (stereo unspecified) | - | - | - | - | -
CC(=O)n1cc([C@H]2C=C(C(=O)NCc3ccccc3)O[C@@H](OCc3ccc(CO)cc3)C2)c2ccccc21 | ? | 18µM | - | - | -
CC(=O)c1ccc(N2CCN(S(=O)(=O)c3cc(-c4cc(C)no4)ccc3C(C)C)CC2)cc1 | ? | ? | - | - | -
O=C(NNC(=S)NC1CCCCC1)c1sc2ccccc2c1Cl | - | ? | 13µM | 2.8µM | .
O=C(N/N=C/c1ccc([N+](=O)[O-])o1)c1ccccc1-n1cccc1 | - | 23µM | ? | - | 2µM
CCC(=O)NCCCc1nc(-c2ccccc2)no1 | . | - | . | . | -
CCOC(=O)c1c(NC(=O)Nc2ccc(C)cc2)sc2c1CCN(C)C2 | - | ? | - | - | 18µM
Cc1cccc(C(=O)O/N=C(\N)c2ccccn2)c1 | ? | - | 10µM | 13µM | -
CCn1c2ccccc2c2nnc(SCC(=O)c3ccccc3)nc21 | ? | ? | - | 13µM | -
COc1ccc(Oc2nc(-c3ccncc3)nc3ccccc23)cc1 | ? | - | - | - | -[9.22 µM]
CCc1nnc(NC(=O)c2cc(S(=O)(=O)N3CCN(c4ccccc4)CC3)ccc2Cl)s1 | - | - | - | - | -[9.22 µM]
Cc1ccccc1CN1C(=O)[C@H]2Cc3c([nH]c4ccccc34)C(C)(C)N2C1=O | . | ? | . | . | -
COC(=O)c1c(NC(=S)Nc2ccccc2Cl)sc(C)c1C | - | - | 6.3µM | 2.8µM | ?
COc1cccc2sc(Nc3nc4ccc(NC(C)=O)cc4s3)nc12 | ? | 3.3µM | - | - | ?
CCC(=O)NC(c1ccco1)c1cc(Cl)c2ccccc2c1O (stereo unspecified) | ? | - | . | . | ?
